The list is not random: actives were taken first. Their share in the collection is about 10%.
LMNA splice mod – LMNA splicing modulation; HeLa LMNA splicing GFP/RFP minigene ratio, 48 h; Potency, µM (top dose mostly 46.1 µM), for the others: at the top dose ratio change, negative = inhibition, usual class: inhibitors; actives 0.01% (n = 200,000); active = well fitted inhibition curve with a large enough effect in the signal ratio, with a control signal flat, not every such curve was filed as active; inconclusive = small, poorly fitted or top-dose-only effect, or effect the other way, or a change in a side signal; the % refers to the signal ratio; note: potency is the fitted concentration of half-maximal effect
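S3 HeLa stable clones carrying a lamin A-EGFP splicing minigene plus DsRed2 were seeded at 600 cells/well in Opti-MEM with 2% FBS, pin-dosed and incubated 48 h at 37°C. Acumen cytometry (488 nm) gave the GFP/RFP total-intensity ratio.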
ALDH1A1 inh – blocks purified human ALDH1A1 activity; P00352; Purified ALDH1A1, NADH fluorescence, propionaldehyde substrate; Potency, µM (titrated, usually from 75.3 µM), inactives show at the highest dose activity, negative = inhibition, most hits filed as inhibitors; actives 7.3% (n = 220,000); AID 1030;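 note: potency is the fitted concentration of half-maximal effect; plate controls were no enzyme wells and a reference inhibitor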
Target sequence (P00352 whole entry, looked up): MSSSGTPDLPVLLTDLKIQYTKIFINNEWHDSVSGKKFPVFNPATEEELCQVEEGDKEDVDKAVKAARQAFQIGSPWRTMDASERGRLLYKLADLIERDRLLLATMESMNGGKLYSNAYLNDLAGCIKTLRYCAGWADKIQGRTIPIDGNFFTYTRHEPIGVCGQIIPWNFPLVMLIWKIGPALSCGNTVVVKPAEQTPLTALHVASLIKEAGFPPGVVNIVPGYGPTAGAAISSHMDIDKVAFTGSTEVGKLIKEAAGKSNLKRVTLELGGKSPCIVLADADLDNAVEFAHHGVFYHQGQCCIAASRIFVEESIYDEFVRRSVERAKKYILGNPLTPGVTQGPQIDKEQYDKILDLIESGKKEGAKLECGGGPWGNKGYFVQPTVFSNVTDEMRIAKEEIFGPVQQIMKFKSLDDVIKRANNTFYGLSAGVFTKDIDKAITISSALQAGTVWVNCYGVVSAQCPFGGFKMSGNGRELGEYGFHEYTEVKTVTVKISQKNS
PNC assembly inh – blocks assembly of the perinucleolar compartment; PC3M PTB-GFP, PNC prevalence imaging, 16 h; hits give low values; activity change (PNC), negative = inhibition, % at 10 µM; actives 3.1% (n = 140,000);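 active = readout at or below -70, meaning at least 70% loss of cells showing the perinucleolar compartment, a nuclear body marking cancer cells; inconclusive = readout between -30 and a set limit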;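 note: plate controls were DMSO wells for no effect and camptothecin positive control wells for full effect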
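PC3M cells stably expressing PTB-GFP, 750–1000 cells/well, treated 16 h at 37 °C with compound (23 nl of library stock), in duplicate. After paraformaldehyde fixation and Hoechst stain, imaged at 20x; PNC prevalence scored by image analysis.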
IMPase cell inh – IMPase inhibition in cells; CHO-M1 cells, IP1 accumulation, HTRF TR-FRET ratio; inhibition (IP1 accumulation), % at 46.1 µM; 120,000 tested, under 10 active; AID 901; active = well fitted curve in the direction sought with a large enough effect in the signal ratio, not every such curve was filed as active; inconclusive = small, poorly fitted or top-dose-only effect, or a change in a side signal; inactive = no such curve, though single readings can be large or run the other way; the % refers to the signal ratio;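 note: cells stimulated with carbachol in lithium chloride buffer; plate controls were DMSO basal wells for no effect and reference inhibitor wells for full effect; higher means more IMPase inhibition seen as more IP1 and lower FRET ratio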
Target sequence (P97697 whole entry, looked up): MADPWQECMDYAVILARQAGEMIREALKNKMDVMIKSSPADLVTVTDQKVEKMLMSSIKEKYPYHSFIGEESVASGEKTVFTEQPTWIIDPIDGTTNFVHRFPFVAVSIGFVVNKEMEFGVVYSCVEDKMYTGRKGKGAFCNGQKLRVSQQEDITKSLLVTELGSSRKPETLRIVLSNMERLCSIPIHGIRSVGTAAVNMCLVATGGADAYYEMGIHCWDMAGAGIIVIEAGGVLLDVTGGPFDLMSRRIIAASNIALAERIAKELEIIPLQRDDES
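Seeded CHO-M1 cells were dosed with compound at up to 46 uM, stimulated with carbachol for 30 min, then lysed in IP-One detection reagents. Higher IP1 lowers the TR-FRET signal.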
KinaseGlo FLuc – blocks Kinase-Glo luciferase, a counter-screen artifact | Q27757 | Kinase-Glo luciferase, ATP luminescence, 8 min | Potency, µM (series often up to 38.3 µM), for inactives: at the highest dose activity change, negative = inhibition, hits mostly inhibitors | actives 0.28% (n = 200,000); active = well fitted inhibition curve with a large enough effect; inconclusive = small, poorly fitted or top-dose-only effect; note: potency is the fitted concentration of half-maximal effect; nearly all actives have a fitted effect of over 60% in size
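Recombinant Kinase-Glo luciferase, 10 uM ATP (linear range), luciferin; imidazole pH 7.2 / KCl / MgCl2 / Tween / BSA buffer; 8 min RT; luminescence.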
HPGD inh – HPGD (human) dehydrogenase inhibition; P15428; purified HPGD, NADH fluorescence kinetic, PGE2 substrate; Potency, µM, for the others: at the highest dose activity change, negative = inhibition, hits mostly inhibitors; actives 4.3% (n = 150,000); AID 894; note: potency is the fitted concentration of half-maximal effect
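20 nM HPGD preincubated 15 min at room temperature with compound in 50 mM Tris-HCl pH 8, 0.01% Tween 20. Started with 1 mM NAD+ and 30 uM prostaglandin E2; NADH fluorescence (360/450 nm) read 5 times over 30-s intervals, last minus first.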
* marks the source's active call; other numbers are inactive results; ? = inconclusive; nt = no result shown; [ ] = remark or other dose. Unless noted, calls come from the whole dose curve; as a rule, active = well fitted inhibition curve with a large enough effect (not every such curve was filed as active); inconclusive = small, poorly fitted or top-dose-only effect, or another doubt; inactive = no such curve, though single readings can be large or run the other way. Unless noted, % is set by controls: 0 for no effect and ±100 for the full control effect.

SMILES | LMNA splice mod | ALDH1A1 inh | PNC assembly inh | IMPase cell inh | KinaseGlo FLuc | HPGD inh
N#CC1=C(N)SC(N)=C(C#N)C1c1cccc(O)c1 | 8.2% | 25.1µM* | 9.1 | -4.9 | -3.6% | ?
S=c1[nH]c2ccc(Cl)cc2s1 | 14.1%[46 µM] | 1.26µM* | nt | nt | nt | nt
O=C(c1cccc(F)c1)N1CCC2(CCN(Cc3cc(C(F)(F)F)cc(C(F)(F)F)c3)CC2)CC1 | nt | -4.4% | nt | nt | -0.2% | -8.7%
CCc1ccccc1NC(=O)C(=O)NCCc1sc(-c2cccc(C)c2)nc1C | 13.2%[46 µM] | nt | nt | nt | nt | nt
c1cn(CCCNc2ncnc3nc[nH]c23)cn1 | -6.1% | 6.0% | -111.7* | -1.7 | 2.1% | -2.6%
O=C(COC(=O)Cc1ccsc1)Nc1ccc(Cl)c(S(=O)(=O)N2CCOCC2)c1 | 8.0% | 4.9% | -86.8* | nt | -1.3% | -6.1%
COc1ccccc1NC(=O)CN1C(=O)C2(OCCCO2)c2ccccc21 | -18.2% | 22.4µM* | 42.5 | 4.2 | 2.7% | -0.5%
Cc1cc(/C=N\NC(=O)COc2cccc3cccnc23)c(C)n1-c1ccc(Br)cc1 | ? | ? | -7.2 | nt | 0.6% | -2.9%
O=C1CCCC/C1=C/Nc1ccc(S(=O)(=O)Nc2ncccn2)cc1 | 1.3% | 22.4µM* | ? | -3.2 | 0.4% | -27.4%
CCN1CCCc2cc(CN(CCN3CCOCC3)C(=O)Nc3ccc(C)c(C)c3)ccc21 | 0.4% | 28.2µM* | ? | 2.6 | 1.3% | -8.4%
Cc1cc(C)nc(-n2nc(C)c3c2N(Cc2ccccc2)C(=O)CC3c2ccc(Cl)cc2)n1 (stereo not given) | 22.9%[46 µM] | nt | nt | nt | nt | nt
CCCc1[nH]nc2c1C(c1ccc(OCCN3CCOCC3)c(OC)c1)C(C#N)=C(N)O2 (stereo not given) | 16.2% | 1.4% | 43.6 | -4.1 | -4.2% | -14.1%
CCN(CC)S(=O)(=O)c1ccc2c(c1)nc(CCC(=O)Nc1ccc3c(c1)OCO3)n2C | -17.9% | 7.94µM* | 70.8 | nt | -2.3% | -1.0%
CCCC(c1nnnn1Cc1ccco1)N1CCN(C(=O)c2ccco2)CC1 (stereo not given) | -3.5% | 12.6µM* | 16.1 | -0.1 | -1.0% | -9.7%
CCCS(=O)(=O)c1nc(S(=O)(=O)c2ccc(C)cc2)c(NCc2ccccn2)s1 | nt | 14.1µM* | nt | nt | nt | nt
Cc1cc(=O)oc2cc(OCC(=O)NCc3ccco3)ccc12 | 3.3% | ? | -100.0* | -5.9 | -2.3% | ?
CCOc1cccc(/C(O)=C2/C(=O)C(=O)N(Cc3cccnc3)C2c2ccco2)c1 (stereo not given) | 10.9% | -7.8% | 93.6 | -3.0 | -0.8% | -5.7%
Cc1ccc2c(CSc3nc4ccccc4c(=O)n3CCCO)cc(=O)oc2c1C | ? | 12.6µM* | -2.3 | 8.2 | -1.3% | ?
COC(=O)CCC(=O)OC1(C)C(=O)C2=CN(Cc3ccc(OC)cc3)C(c3ccc(OC)cc3)=CC2=C(Br)C1=O (stereo not given) | -4.4%[9.22 µM] | 3.16µM* | nt | nt | -0.8%[7.66 µM] | -12.3%
O=C(Cc1ccc(F)cc1)NCc1nc2cccnc2n1Cc1ccc(F)cc1 | 7.8%[46 µM] | nt | nt | nt | nt | nt
CCOC(=O)c1sc(Nc2ccccc2)nc1C | 31.4% | -11.0% | 36.4 | 2.9 | -3.0% | ?
O=S(=O)(CCOc1ccccc1)N1CCOCC1 | -1.4% | 20µM* | -16.7 | nt | 3.2% | 5.8%
CCOCCCNC(=O)C(c1ccc(OC)cc1)N(Cc1ccc2c(c1)OCO2)C(=O)c1ccccn1 (stereo not given) | 0.5%[9.22 µM] | -2.0% | nt | nt | 2.9% | nt
CC(C)C[C@@H](CC(=O)N[C@@H](CCC(=O)O)CC(=O)O)NC(=O)[C@@H]1CNCC[C@H]1NC(=O)C[C@@H](NC(=O)C[C@H](Cc1c[nH]c2ccccc12)NC(=O)[C@@H]1CNCC[C@H]1N)C(C)C | nt | -16.1% | nt | nt | 0.1% | -5.3%
S=C(NCc1cccnc1)Nc1ccc(Oc2ccccc2)cc1 | ? | 31.6µM* | nt | nt | -0.2% | nt
SMILES | LMNA splice mod | ALDH1A1 inh | PNC assembly inh | IMPase cell inh | KinaseGlo FLuc | HPGD inh
Cc1nc2nc[nH]n2c(=O)c1NS(=O)(=O)c1ccc(Br)cc1 | nt | nt | nt | -1.8 | nt | nt
Cc1ccc(-c2n[nH]c(=S)n2/N=C/c2ccc(C)o2)cc1 | -3.2% | ? | 19.2 | 4.0 | 1.5% | 12.6µM*
CCN(C(=O)CCc1nc(-c2ccc(OC)cc2)no1)c1cc(OC)ccc1OC | ? | -14.0% | 1.0 | 6.3 | -3.6% | 14.1µM*
O=C(O)C1C2C=CC(O2)C1C(=O)NCc1ccccc1Br (stereo not given) | ? | 14.1µM* | 14.6 | 5.2 | -4.1% | -8.1%
O=C(Nc1nccs1)C1CCCN1S(=O)(=O)c1ccc(Cl)cc1 (stereo not given) | 10.0% | 17.8µM* | ? | 3.3 | 7.0% | -19.2%
COC(=O)c1sccc1NC(=O)CSc1nnnn1-c1ccccc1F | ? | 14.1µM* | ? | -14.7 | -3.5% | -15.9%
COc1ccc(N(C(=O)Cc2cccs2)C(C(=O)NC2CCCCC2)c2cccn2C)cc1OC (stereo not given) | -14.6% | 9.1% | -115.7* | nt | 1.7% | -1.9%
O=C(COC(=O)C1CCN(S(=O)(=O)c2cccs2)CC1)c1cc2ccccc2o1 | 4.4% | 15.8µM* | ? | 0.9 | -6.5% | ?
COc1ccc(Cl)cc1C(=O)Nc1ccc(S(=O)(=O)N2CCCC2)cc1 | 0.6% | ? | 7.0 | -8.0 | -0.5% | -22.3%
CCOC(=O)c1sc(=S)n(C)c1NC(=O)c1ccccc1C | 8.0% | 10µM* | ? | -0.7 | -0.3% | 10µM*
COc1ccc(OC)c(NC(=O)CSc2nnnn2-c2ccccc2F)c1 | ? | ? | ? | -0.7 | -1.7% | -7.0%
CCOCc1cnc(C)nc1NCC(=O)c1c(C)n(C)c2ccc(OC)cc12 | 13.1% | 31.6µM* | 6.4 | 3.8 | -1.5% | -6.8%
CS(=O)(=O)N1CCC2(CCCN(c3cccc(-c4ccccc4)c3)C2)CC1 | nt | -8.4% | nt | nt | 0.3% | -11.2%
COCCn1c(C)cc(O)c(C(c2ccccc2)N2CCC(C)CC2)c1=O (stereo not given) | -17.0%[46 µM] | nt | nt | nt | nt | nt
CCN(CC)S(=O)(=O)c1ccc(-n2cnnn2)c(C)c1 | 0.4% | ? | -3.7 | 7.7 | 1.4% | -5.1%
CCOC(=O)Cn1c(=O)n(-c2ccccc2OC)c2nc(-c3ccccc3C)nc(C(N)=O)c21 | 8.9%[46 µM] | nt | nt | nt | nt | nt
O=C(/C(=C/c1ccccc1)c1ccccc1)N1CCCCC1 | -4.9%[0.0737 µM] | 3.8% | 100.0 | 7.2 | -1.0% | 0.708µM*
COc1cc(CCC(=O)NCc2ccc3c(c2)CCN3C(=O)c2ccc(F)cc2)cc(OC)c1OC | 4.5%[46 µM] | nt | nt | nt | nt | nt
Cc1occc1-c1nnc(SCC(=O)Nc2ccccc2-c2ccccc2)n1C | ? | 22.4µM* | 15.3 | 10.5 | 1.0% | -6.6%
CCCN(CCC)c1ccc(C2N=C(N)Nc3nc4ccccc4n32)cc1 (stereo not given) | nt | nt | nt | -6.4 | nt | nt
O=C(C(Cc1ccccc1)n1cccc1)N1CCN(c2cccc(Cl)c2)CC1 (stereo not given) | ? | -4.9% | 15.2 | 12.3 | 4.5% | -9.5%
